SMILES strings stand for the structures. Out of some 62,000 compounds screened, about 100 (0.16%) were called active. Only a selection was taken, and actives are over-represented in it overall. Unmarked numbers belong to inactive results.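 The calls were made as follows: active = inhibition above 20% in each of the two 10-compound mixture wells holding the compound; inactive = the rest.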

The assay deals with Complement C1s subcomponent (Homo sapiens) (UniProt P09871). Kind of assay: human C1s inhibition by compound pools – biochemical, 10-compound mixtures, primary screen (AID 538).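 Also: 0% = enzyme wells lacking compound mixture and 100% = no-enzyme blank wells.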 The settings on record: purified C1s, fluorogenic AMC substrate, pooled mixtures; screened at 5 µM (by protocol).
Complement C1s subcomponent (Homo sapiens), sequence (P09871 16-437 limits assumed): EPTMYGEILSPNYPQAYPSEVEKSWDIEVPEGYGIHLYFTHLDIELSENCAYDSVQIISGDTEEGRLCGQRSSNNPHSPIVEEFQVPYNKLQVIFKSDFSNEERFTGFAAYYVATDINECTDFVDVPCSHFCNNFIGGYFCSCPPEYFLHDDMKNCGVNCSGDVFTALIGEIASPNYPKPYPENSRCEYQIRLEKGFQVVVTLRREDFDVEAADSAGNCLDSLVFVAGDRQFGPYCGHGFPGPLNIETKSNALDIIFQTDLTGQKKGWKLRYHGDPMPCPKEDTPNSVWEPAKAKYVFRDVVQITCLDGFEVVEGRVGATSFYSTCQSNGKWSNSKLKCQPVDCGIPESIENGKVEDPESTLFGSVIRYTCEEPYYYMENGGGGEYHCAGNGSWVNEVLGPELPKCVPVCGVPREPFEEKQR
Complement C1s subcomponent (Homo sapiens), sequence (P09871 438-688 limits assumed): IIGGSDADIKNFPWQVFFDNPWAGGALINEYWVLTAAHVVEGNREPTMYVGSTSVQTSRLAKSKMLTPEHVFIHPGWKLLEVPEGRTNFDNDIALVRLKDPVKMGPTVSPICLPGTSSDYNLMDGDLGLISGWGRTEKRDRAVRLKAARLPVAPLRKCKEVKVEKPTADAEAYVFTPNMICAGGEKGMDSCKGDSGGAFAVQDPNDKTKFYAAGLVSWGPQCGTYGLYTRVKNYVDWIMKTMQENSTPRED
Take `Cc1ccc(C(=O)N2CCCCCC2)cc1Br`: the mean inhibition % of two 10-compound mixtures (stronger effect = higher value) is 48.4%.

Consider `C=C(C)COc1ccc(-c2n[nH]c(C)c2-c2ccccc2OC)c(O)c1`, for which the mean inhibition % of two 10-compound mixtures (stronger effect = higher value) was 15.7%.

Take `Cc1ccc(C2CC(=O)NC(SCC(=O)OCc3ccccc3)=C2C#N)o1` (configuration not stated): the mean inhibition % of two 10-compound mixtures (stronger effect = higher value) is -61.3%.

For `O=C(CS(=O)(=O)c1cn(Cc2cccc(F)c2)c2ccccc12)N1CCCCC1`, the mean inhibition % of two 10-compound mixtures (stronger effect = higher value) was -0.735%.

`O=C(O)c1cc(S(=O)(=O)N2CCCCCC2)c(Cl)cc1Cl`: the mean inhibition % of two 10-compound mixtures (stronger effect = higher value) was -41%.

Consider `O=S(=O)(NCc1ccccn1)c1ccc(Br)s1`, for which the mean inhibition % of two 10-compound mixtures (stronger effect = higher value) is -20.3%.

Take `COc1ccc(-c2cc3ccc(OCc4nn[nH]n4)cc3oc2=O)cc1`: the mean inhibition % of two 10-compound mixtures (stronger effect = higher value) was -281%.

As to `CCCCn1c(SCC(=O)NCC2CCCO2)nc2ccc(N3CCOCC3)cc2c1=O` (configuration not stated), the mean inhibition % of two 10-compound mixtures (stronger effect = higher value) was -11%.

Take `CCCCCOC(=O)NCCOC(=O)Nc1ccc(C(=O)OCC)cc1`: the mean inhibition % of two 10-compound mixtures (stronger effect = higher value) was 1.11%.

Consider `O=C(c1ccc2c(c1)OCO2)N1CCNc2ccccc2C1`, for which the mean inhibition % of two 10-compound mixtures (stronger effect = higher value) was 12.4%.

Turning to `COc1cc(C(O)c2nc3ccccc3n2C)cc(OC)c1OC` (configuration not stated), the mean inhibition % of two 10-compound mixtures (stronger effect = higher value) was -4.52%.

Turning to `CCn1c(-c2cc(OC)ccc2OC)csc1=Nc1c(C)n(C)n(-c2ccccc2)c1=O`, the mean inhibition % of two 10-compound mixtures (stronger effect = higher value) was 11.4%.

Regarding `Cc1ccc(CNC(=O)C2CC(=O)N(C3CCCCCCC3)C2)cc1` (configuration not stated), the mean inhibition % of two 10-compound mixtures (stronger effect = higher value) was -34.1%.

Consider `CCN(CC)C(=O)CSc1nnc(-c2cnccn2)n1-c1ccc(C)cc1`, for which the mean inhibition % of two 10-compound mixtures (stronger effect = higher value) is 14.1%.

For the molecule `COCCNC(=O)C(c1ccc(C)o1)N(Cc1ccccc1)C(=O)Cn1nnc2ccccc21` (configuration not stated), the mean inhibition % of two 10-compound mixtures (stronger effect = higher value) is -0.43%.

Turning to `CCOC(=O)Cc1csc(NC(=O)CSc2nc(C)cc(=O)[nH]2)n1`, the mean inhibition % of two 10-compound mixtures (stronger effect = higher value) was -2.67%.

Turning to `CCCCc1cc(=O)oc2cc(C)cc(OCc3nn[nH]n3)c12`, the mean inhibition % of two 10-compound mixtures (stronger effect = higher value) is -6.89%.

Regarding `COc1ccc(-n2c(SCC(=O)Nc3ccc4c(c3)OCO4)nnc2C(C)N2CCCCC2)cc1` (configuration not stated), the mean inhibition % of two 10-compound mixtures (stronger effect = higher value) is -12.3%.

With `COc1ccccc1Nc1nc(N)nc(CN(C)C2CCCCC2)n1`, the mean inhibition % of two 10-compound mixtures (stronger effect = higher value) was -40.1%.

As to `CC(=O)Nc1ccc(S(=O)(=O)N2CCSCC2)cc1`, the mean inhibition % of two 10-compound mixtures (stronger effect = higher value) is 10.8%.

Consider `CC(=O)N(Cc1cccs1)C1CCOC(C)(C)C1` (configuration not stated), for which the mean inhibition % of two 10-compound mixtures (stronger effect = higher value) was 4.59%.

Turning to `Cc1ccc2c(c1)c1ncn(CCC3=CCCCC3)c(=O)c1n2C`, the mean inhibition % of two 10-compound mixtures (stronger effect = higher value) is 2.97%.

For `CC(C)OC(=O)c1cc(NC(=O)C2C3CCC(O3)C2C(=O)O)cc(C(=O)OC(C)C)c1` (configuration not stated), the mean inhibition % of two 10-compound mixtures (stronger effect = higher value) is -14.5%.

In the case of `COc1ccc(NC(=O)CCNC(=O)Cn2ccc3ccccc3c2=O)c(OC)c1`, the mean inhibition % of two 10-compound mixtures (stronger effect = higher value) was 13.2%.

Take `CN1CCN(C(=O)c2ccc(NS(=O)(=O)c3ccccc3)cc2)CC1`: the mean inhibition % of two 10-compound mixtures (stronger effect = higher value) is 9.96%.

As to `Cc1ccc(S(=O)(=O)NCC(=O)OCC(=O)N2CCc3ccccc32)cc1`, the mean inhibition % of two 10-compound mixtures (stronger effect = higher value) is 5.33%.

In the case of `CCOc1ccc(Cn2nnc(C(=O)NCc3ccccc3)c2N)cc1`, the mean inhibition % of two 10-compound mixtures (stronger effect = higher value) is -16.1%.

Regarding `COc1ccc(S(=O)(=O)N(C)CC(=O)Nc2ccc3c(c2)OCCO3)cc1OC`, the mean inhibition % of two 10-compound mixtures (stronger effect = higher value) was 3.88%.

As to `CC(=O)Oc1cccc(N2C(=O)CC(Nc3ccc(N4CCOCC4)cc3)C2=O)c1` (configuration not stated), the mean inhibition % of two 10-compound mixtures (stronger effect = higher value) was 6.64%.

In the case of `CCOC(=O)CCc1c(C)c2ccc(OCc3nn[nH]n3)c(C)c2oc1=O`, the mean inhibition % of two 10-compound mixtures (stronger effect = higher value) was -25%.

Turning to `COc1ccc(-c2nnc(SCC(=O)NC3CCCCC3)o2)cc1OC`, the mean inhibition % of two 10-compound mixtures (stronger effect = higher value) is -3.36%.

Consider `O=C(c1cccc(S(=O)(=O)N2CCOCC2)c1)N1CCOCC1`, for which the mean inhibition % of two 10-compound mixtures (stronger effect = higher value) was 13.9%.

Consider `CCCCc1nc2ccccc2c(=O)n1NC(=O)c1c(O)c2cccc3c2n(c1=O)CC3`, for which the mean inhibition % of two 10-compound mixtures (stronger effect = higher value) was 4.25%.

Consider `COc1cccc(OCC(=O)Nc2ccccc2C(N)=O)c1`, for which the mean inhibition % of two 10-compound mixtures (stronger effect = higher value) is 16.6%.

On to `C#CC(C)(C)NC(=O)CSc1nc2c(c(=O)n(C)c(=O)n2C)n1CCCC`, for which the mean inhibition % of two 10-compound mixtures (stronger effect = higher value) is 1.95%.

In the case of `O=C(NCc1ccco1)c1sc2cccc(F)c2c1Cl`, the mean inhibition % of two 10-compound mixtures (stronger effect = higher value) was 3.97%.

`Cc1ccc(Cn2nnc3c(=O)n(CC(=O)N4CCCCC4)cnc32)cc1`: the mean inhibition % of two 10-compound mixtures (stronger effect = higher value) is -35.5%.

As to `O=C1CC(c2ccccc2)CC(O)=C1C=NCCN1CCOCC1` (configuration not stated), the mean inhibition % of two 10-compound mixtures (stronger effect = higher value) was 17.3%.

`CCCn1c(=O)c2ccccc2n2c(SCC(=O)/C(C#N)=C(\C)N)nnc12`: the mean inhibition % of two 10-compound mixtures (stronger effect = higher value) was -0.9%.

Take `COc1ccc(-n2c(SCC(=O)NCc3cccs3)nnc2-c2ccoc2C)cc1`: the mean inhibition % of two 10-compound mixtures (stronger effect = higher value) was 1.91%.

Regarding `COc1ccc(Cl)cc1NC(=O)c1oc(C)nc1C`, the mean inhibition % of two 10-compound mixtures (stronger effect = higher value) is -7.77%.

For `COc1nc(OC)nc(N(C)CCO)n1`, the mean inhibition % of two 10-compound mixtures (stronger effect = higher value) was -12.5%.

For `O=C(COc1ccc(F)cc1)N(CC1=CCS(=O)(=O)C1)c1ccccc1`, the mean inhibition % of two 10-compound mixtures (stronger effect = higher value) is 4.83%.

For `Cc1ccccc1CSc1nnc(Cn2c(=O)sc3ccccc32)n1C`, the mean inhibition % of two 10-compound mixtures (stronger effect = higher value) was 4.08%.

As for `COC(=O)c1cccc(NC(=O)CN2CCC(NC(=O)c3cc(OC)c(OC)c(OC)c3)CC2)c1`, the mean inhibition % of two 10-compound mixtures (stronger effect = higher value) was -69.7%.

As to `O=C(CCS(=O)(=O)c1cccc2nonc12)NCCc1ccccc1Cl`, the mean inhibition % of two 10-compound mixtures (stronger effect = higher value) was -46.5%.

As for `CCOC(=O)C1Cn2c(nc3c(c2=O)C(C)(CC)Cc2ccccc2-3)S1` (configuration not stated), the mean inhibition % of two 10-compound mixtures (stronger effect = higher value) was -5.78%.

(Values after PubChem BioAssay AID538 (PCMD, 2006).)
